Publication PMC4336329 (PLoS ONE, 2015)
The whole screen tested about 310,000 compounds, of which about 14,000 (4.5%) showed an effect of 50% or more. The effect is printed as a negative number. The sample holds strong results, similar compounds and a random draw of the others, so the mix is not that of the screen.

These compounds were tested against human ether-à-go-go-related gene (hERG) potassium channel (human, UniProt Q12809) (assay: primary screen, population patch clamp on CHO cells stably expressing hERG; higher = less effect of the substance).
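Note: peak tail current of the secondary pulse compared with the same well before compound.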

human ether-à-go-go-related gene (hERG) potassium channel, sequence (Q12809 whole entry, looked up): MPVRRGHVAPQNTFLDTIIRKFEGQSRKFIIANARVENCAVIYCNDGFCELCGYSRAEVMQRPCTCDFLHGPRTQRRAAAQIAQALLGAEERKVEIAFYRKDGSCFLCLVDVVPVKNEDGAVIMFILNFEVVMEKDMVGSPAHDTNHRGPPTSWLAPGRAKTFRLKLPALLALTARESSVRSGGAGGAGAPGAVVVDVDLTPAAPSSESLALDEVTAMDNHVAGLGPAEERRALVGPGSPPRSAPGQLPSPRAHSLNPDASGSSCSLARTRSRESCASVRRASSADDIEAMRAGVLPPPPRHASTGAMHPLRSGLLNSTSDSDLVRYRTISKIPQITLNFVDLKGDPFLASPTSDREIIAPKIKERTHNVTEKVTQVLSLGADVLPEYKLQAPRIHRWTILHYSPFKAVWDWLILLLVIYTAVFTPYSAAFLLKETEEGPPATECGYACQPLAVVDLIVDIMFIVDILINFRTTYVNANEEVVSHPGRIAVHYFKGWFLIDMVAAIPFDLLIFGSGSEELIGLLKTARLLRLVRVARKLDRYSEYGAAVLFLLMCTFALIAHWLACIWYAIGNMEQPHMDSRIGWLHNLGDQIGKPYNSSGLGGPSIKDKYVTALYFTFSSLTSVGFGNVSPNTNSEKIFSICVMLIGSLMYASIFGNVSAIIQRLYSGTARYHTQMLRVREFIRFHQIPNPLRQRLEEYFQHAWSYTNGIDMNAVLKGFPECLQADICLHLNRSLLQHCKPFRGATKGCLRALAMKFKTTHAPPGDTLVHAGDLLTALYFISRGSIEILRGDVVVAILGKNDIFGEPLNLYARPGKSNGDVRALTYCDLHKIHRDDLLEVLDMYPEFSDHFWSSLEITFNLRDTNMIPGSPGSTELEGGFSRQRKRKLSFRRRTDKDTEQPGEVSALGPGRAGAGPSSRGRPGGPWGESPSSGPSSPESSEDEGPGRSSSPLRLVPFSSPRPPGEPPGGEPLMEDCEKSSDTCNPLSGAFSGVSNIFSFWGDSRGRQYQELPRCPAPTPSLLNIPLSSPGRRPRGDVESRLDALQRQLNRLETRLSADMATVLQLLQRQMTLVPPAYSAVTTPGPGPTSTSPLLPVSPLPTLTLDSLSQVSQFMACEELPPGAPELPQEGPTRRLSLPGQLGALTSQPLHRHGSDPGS

Compared with `COc1ccc(N(C(=O)COc2ccccc2)C2C=CS(=O)(=O)C2)cc1` (stereo not drawn), `COC(=O)c1sccc1N/N=C/c1cccc(Oc2ccccc2)c1` is lower in “hERG current change (%, negative = inhibition) at 10uM” value: -1.57% for the first, -7.09% for the second.

Compared with `CCC(=O)Nc1c(S(=O)(=O)c2ccc(C)cc2)c2nc3ccccc3nc2n1C(C)c1ccccc1` (stereo not drawn), `CN(C)S(=O)(=O)c1ccc(N2CCCC2)c(C(=O)NC(c2ccccc2)c2ccccc2)c1` is higher in “hERG current change (%, negative = inhibition) at 10uM” value: -14.9% for the first, 6.73% for the second.

Going from `C=C(C)CN=C1NN=C(c2cc(C)n(-c3ccc(C)cc3)c2C)CS1` to `COc1ccc(N2C(=O)C(OC(C)=O)C2c2ccc(C)cc2)cc1` (stereo not drawn), the “hERG current change (%, negative = inhibition) at 10uM” value rises from 4.06% to 17.3%.

Going from `O=C(NCCNC(=O)c1ccccc1F)c1ccco1.O=C(O)C(=O)O` to `CCN(CC)CCNC(=O)c1ccc(NC(=O)c2c(F)cccc2Cl)cc1`, the “hERG current change (%, negative = inhibition) at 10uM” value falls from 13.9% to -12.4%.

First: O=C(CSc1ccc(Cl)cc1)N1CCN(c2c(Cl)cccc2[N+](=O)[O-])CC1
Second: O=C(CSc1ccc(Cl)cc1)N1CCN(c2ccc(Cl)cc2[N+](=O)[O-])CC1
The “hERG current change (%, negative = inhibition) at 10uM” value of the first is higher: -17.2% for the first, -61.5% for the second.

Going from `O=C(CSc1ccc(Cl)cc1)N1CCCC1` to `CN1CCN(C(=O)CSc2ccc(Cl)cc2)CC1`, the “hERG current change (%, negative = inhibition) at 10uM” value falls from 16.6% to 6.35%.

Going from `O=C(CSc1ccc(Cl)cc1)N1CCN(c2ccc([N+](=O)[O-])cc2Cl)CC1` to `O=C(CN1CCN(c2ccc(Cl)cc2[N+](=O)[O-])CC1)N1CCOCC1`, the “hERG current change (%, negative = inhibition) at 10uM” value rises from -59.2% to -33.6%.

Compared with `CCN1C(=O)c2ccc(C(=O)O)cc2C1=O`, `Cc1nn(C(=O)c2ccco2)c(C)c1CN1C(=O)c2ccccc2C1=O` is lower in “hERG current change (%, negative = inhibition) at 10uM” value: 9.2% for the first, -12.2% for the second.

Compared with `c1ccc(CCNc2ncnc3sccc23)nc1`, `Cc1ccc(F)cc1NC(=O)CN1CCN(c2ccccn2)CC1` is lower in “hERG current change (%, negative = inhibition) at 10uM” value: 26.8% for the first, -35.2% for the second.

Going from `O=C(c1ccc(Cl)cc1)c1ccc(OCC(=O)N2CCOCC2)cc1` to `CCOC(=O)N1CCN(C(=O)c2ccc(NC(=O)c3ccc(C)cc3)cc2)CC1`, the “hERG current change (%, negative = inhibition) at 10uM” value rises from -40.8% to -13.3%.

First: COc1ccc([N+](=O)[O-])cc1NC(=O)Cn1ccc(C(F)(F)F)n1
Second: CN(C)S(=O)(=O)c1ccc(N2CCCC2)c(C(=O)NCc2cccc(C(F)(F)F)c2)c1
The “hERG current change (%, negative = inhibition) at 10uM” value of the first is higher: 13.3% for the first, 4.61% for the second.

First: COc1ccc([C@@H]2Sc3cc(OC)ccc3N(CCN(C(C)C)C(C)C)C(=O)[C@H]2OC(C)=O)cc1.Cl
Second: COc1ccc2c(c1)Sc1ccccc1N2CCN(C)C.O=C(O)C(=O)O
The “hERG current change (%, negative = inhibition) at 10uM” value of the first is lower: -75% for the first, -21.3% for the second.

First: Cc1ccc(N2C(=O)CC(Sc3ncn[nH]3)C2=O)cc1C (stereo not drawn)
Second: COC(=O)c1c(C)nn(-c2ccc(F)c(Cl)c2)c1-c1cc(C)on1
The “hERG current change (%, negative = inhibition) at 10uM” value of the first is higher: 14.2% for the first, -4.39% for the second.

Compared with `S=C(NCC1CCCO1)N1CCN(c2ccccc2)CC1` (stereo not drawn), `O=C(C1CCCO1)N1CCN(C(c2ccccc2)c2ccccc2)CC1` (stereo not drawn) is lower in “hERG current change (%, negative = inhibition) at 10uM” value: 23.5% for the first, 0.514% for the second.

Going from `Cc1cc2ccccc2c(=O)[nH]1` to `CS(=O)(=O)NNC(=O)c1cc2cc3ccccc3nc2s1`, the “hERG current change (%, negative = inhibition) at 10uM” value falls from 16.5% to 9.84%.

Going from `CCn1c(CNC(=O)C2CCCCC2)cc2cc(C)ccc21` to `CN(C)S(=O)(=O)c1ccc(N2CCCC2)c(C(=O)NCc2ccccc2)c1`, the “hERG current change (%, negative = inhibition) at 10uM” value falls from 28% to -10%.

Going from `CN(C)c1nc(NCc2ccccc2)nc(SCC(N)=O)n1` to `CN(C)S(=O)(=O)c1ccc(N2CCCC2)c(C(=O)Nc2ccccc2F)c1`, the “hERG current change (%, negative = inhibition) at 10uM” value falls from 7.76% to -14.7%.

Going from `N=c1c2c(-c3ccccc3)c(-c3ccccc3)oc2ncn1CCN1CCOCC1` to `N=c1c2c(-c3ccccc3)c(-c3ccccc3)oc2ncn1CCCN1CCOCC1`, the “hERG current change (%, negative = inhibition) at 10uM” value falls from -70.8% to -79.2%.

Going from `Cn1c(=O)c2c(-c3ccccc3)n(CCCN3CCOCC3)cc2n(C)c1=O` to `Cn1c2ccccc2c2ncn(CCCN3CCOCC3)c(=O)c21`, the “hERG current change (%, negative = inhibition) at 10uM” value falls from 16.1% to -16.6%.

First: O=c1oc2ccccc2c2c1ncn2CCN1CCOCC1
Second: COc1ccc(-c2oc3ncn(CCN4CCOCC4)c(=N)c3c2-c2ccc(OC)cc2)cc1
The “hERG current change (%, negative = inhibition) at 10uM” value of the first is higher: -8.76% for the first, -70.3% for the second.

Compared with `COc1ccc(-c2oc3ncnc(NCCN4CCOCC4)c3c2-c2ccc(OC)cc2)cc1`, `COc1ccc(-c2oc3ncn(Cc4ccco4)c(=N)c3c2-c2ccc(OC)cc2)cc1` is lower in “hERG current change (%, negative = inhibition) at 10uM” value: 2.75% for the first, -49.4% for the second.

Compared with `CC(C)Cc1n[nH]c(=O)[nH]1`, `Cc1nnsc1SCC(=O)O` is higher in “hERG current change (%, negative = inhibition) at 10uM” value: -6.31% for the first, -0.15% for the second.

First: O=C(Nc1c2c(nn1-c1ccc(F)cc1)CS(=O)C2)c1ccc(S(=O)(=O)N2CCOCC2)cc1 (stereo not drawn)
Second: CCN(CC)CCNC(=O)c1ccc(NC(=O)c2c(C)nn(-c3ccc(F)cc3)c2Cl)cc1
The “hERG current change (%, negative = inhibition) at 10uM” value of the first is higher: 21.9% for the first, -60% for the second.

Compared with `Cc1cc(NC(=O)c2c(-c3ccccc3Cl)noc2C)no1`, `COc1cc(OC)nc(Oc2ccccc2C(=O)Oc2ccc(Cl)cc2)n1` is lower in “hERG current change (%, negative = inhibition) at 10uM” value: 5.88% for the first, -21.6% for the second.

Going from `COc1ccc(NC(=O)C2=CC(c3ccc(OC)c(OC)c3)=NS(=O)(=O)N2C)cc1` to `COc1cc(-c2nn3c(-c4cccc(C)c4)nnc3s2)cc(OC)c1OC`, the “hERG current change (%, negative = inhibition) at 10uM” value rises from -4% to 13.1%.

Going from `O=C(NCC1CCCO1)c1cc(-c2ccc(F)cc2)no1` (stereo not drawn) to `O=C(N=C1SC2CS(=O)(=O)CC2N1Cc1ccc(F)cc1)C1CCCO1` (stereo not drawn), the “hERG current change (%, negative = inhibition) at 10uM” value falls from 0.634% to -5.58%.

Going from `O=C1C2(c3ccccc3)CN(CCO)CC1(c1ccccc1)CN(CCO)C2` to `O=C1C2(c3ccccc3)CN(CCCO)CC1(c1ccccc1)CN(CCCO)C2`, the “hERG current change (%, negative = inhibition) at 10uM” value falls from -10.6% to -50.4%.

First: C=CCN1CC2(c3ccccc3)CN(CC=C)CC(c3ccccc3)(C1)C2=O
Second: CC(=O)c1ccc(OCC(O)CN2CCN(c3ccccn3)CC2)cc1.Cl (stereo not drawn)
The “hERG current change (%, negative = inhibition) at 10uM” value of the first is higher: -19.3% for the first, -25.8% for the second.

Going from `CCOC(=O)C1CCN(C(=O)CN2C(=O)CSc3ccc(S(=O)(=O)N4CCOCC4)cc32)CC1` to `CN(C)S(=O)(=O)c1ccc(N2CCCC2)c(C(=O)NNC(=O)COc2ccccc2Cl)c1`, the “hERG current change (%, negative = inhibition) at 10uM” value falls from -22.6% to -30.3%.

Compared with `CN(C)S(=O)(=O)c1ccc(N2CCCC2)c(C(=O)NCc2ccc(Cl)cc2)c1`, `CN(C)S(=O)(=O)c1ccc(N2CCCC2)c(C(=O)Nc2ccccc2Br)c1` is higher in “hERG current change (%, negative = inhibition) at 10uM” value: -68.5% for the first, -58.3% for the second.

Compared with `CN(C)S(=O)(=O)c1ccc(N2CCCC2)c(C(=O)Nc2ccc(Br)cc2F)c1`, `CN(C)S(=O)(=O)c1ccc(N2CCCC2)c(C(=O)Nc2ccc(F)cc2F)c1` is lower in “hERG current change (%, negative = inhibition) at 10uM” value: 3.03% for the first, -33.2% for the second.

Compared with `CCc1ccccc1NC(=O)c1cc(S(=O)(=O)N(C)C)ccc1N1CCCC1`, `CSc1ccccc1NC(=O)c1cc(S(=O)(=O)N(C)C)ccc1N1CCCC1` is lower in “hERG current change (%, negative = inhibition) at 10uM” value: -32.2% for the first, -54.7% for the second.

Going from `Cc1ccccc1OCC(=O)NNC(=O)c1cc(S(=O)(=O)N(C)C)ccc1N1CCCC1` to `CN(C)S(=O)(=O)c1ccc(N2CCCC2)c(C(=O)NNC(=O)COc2ccccc2F)c1`, the “hERG current change (%, negative = inhibition) at 10uM” value falls from 0.0569% to -61.4%.

Going from `CN(CC(=O)Nc1ccccc1Br)C(=O)c1cc(S(=O)(=O)N(C)C)ccc1N1CCCC1` to `CN(C)S(=O)(=O)c1ccc(N2CCCC2)c(C(=O)Nc2ccccc2OC(F)F)c1`, the “hERG current change (%, negative = inhibition) at 10uM” value falls from -8.64% to -54.2%.

Going from `CC1(C)C=C2[C@H]3CC[C@@H]4[C@@]5(C)CCC(=O)C(C)(C)[C@@H]5CC[C@@]4(C)[C@]3(C)CC[C@@]2(C(=O)O)CC1` to `Cc1cc(C)cc(OCc2ccc(C(=O)NC3CCOC3=O)o2)c1` (stereo not drawn), the “hERG current change (%, negative = inhibition) at 10uM” value rises from -1.05% to 15.9%.

First: CCN(CC)C(=O)C(=O)N/N=C/c1cccc(Br)c1
Second: CCN(CC)CCNC(=O)c1ccc(NC(=O)c2ccc(F)cc2)cc1
The “hERG current change (%, negative = inhibition) at 10uM” value of the first is higher: -8.07% for the first, -43.6% for the second.

Compared with `CCN(CC1COc2ccccc2O1)C(=S)NC1CC2CCC1C2` (stereo not drawn), `O=C(Nc1nccs1)C(c1ccccc1)N1CCCC1` (stereo not drawn) is lower in “hERG current change (%, negative = inhibition) at 10uM” value: 1.34% for the first, -7.89% for the second.

Compared with `CC1S/C(=N/N=C/c2ccco2)N(Cc2ccc(F)cc2)C1=O` (stereo not drawn), `Cc1c(CN2CC[C@@H](N3CCN(c4ccccn4)CC3)[C@H](O)C2)[nH]c2ccc(F)cc12` is lower in “hERG current change (%, negative = inhibition) at 10uM” value: -11.3% for the first, -60.9% for the second.

Going from `Cc1nn(C)c(=O)n1N(C)c1ncc(C(F)(F)F)cc1Cl` to `Cc1[nH]c2ccc(C(=O)N3CCN(c4ccccn4)CC3)cc2c1C`, the “hERG current change (%, negative = inhibition) at 10uM” value falls from 23.8% to -2.92%.

Compared with `O=C(O)CCSc1nnc(SCC(=O)NCC(F)(F)F)s1`, `Cl.OC(COCc1ccc(Cl)cc1)CN1CCN(c2ccccn2)CC1` (stereo not drawn) is lower in “hERG current change (%, negative = inhibition) at 10uM” value: 7.55% for the first, -66.4% for the second.

First: OC(c1ccc(Cl)cc1)C(O)c1nc2ccccc2[nH]1 (stereo not drawn)
Second: OC(COc1ccc(Cl)cc1)CN1CCN(c2ccccn2)CC1 (stereo not drawn)
The “hERG current change (%, negative = inhibition) at 10uM” value of the first is higher: -2.47% for the first, -68% for the second.

Going from `Cc1cc(OCC(O)CN2CCN(c3ccccn3)CC2)cc(C)c1Cl.Cl` (stereo not drawn) to `CC(C)c1ccc(OCC(O)CN2CCN(c3ccccn3)CC2)cc1.Cl` (stereo not drawn), the “hERG current change (%, negative = inhibition) at 10uM” value falls from -0.237% to -63.7%.

Compared with `CC(C)(C)c1ccc(OCC(O)CN2CCN(c3ccccn3)CC2)cc1.Cl` (stereo not drawn), `OC(COc1ccc2cc(Br)ccc2c1)CN1CCN(c2ccccn2)CC1` (stereo not drawn) is higher in “hERG current change (%, negative = inhibition) at 10uM” value: -16% for the first, 1.85% for the second.

With `OC(CN1CCN(c2ccccn2)CC1)Cn1c2ccc(Cl)cc2c2cc(Cl)ccc21` (stereo not drawn) the “hERG current change (%, negative = inhibition) at 10uM” value was 0.599%.
